Measured values taken from publication PMC5540273 (PLoS ONE, 2017).

Experiments:
Settings in all cases: concentration: 1 μM, replicates: in singlicate; n = 1
[1] = test system: T1, PFTK1
T1 construct: gene CDK14

[2] = test system: PHKG1
[3] = test system: PHKG2
[4] = test system: PIK3C2B
[5] = test system: PIK3C2G
[6] = test system: PIK3CA
[7] = test system: PIK3CB
[8] = test system: PIK3CD
[9] = test system: PIK3CG
[10] = test system: T2, PIK4CB
T2 construct: gene PI4KB

[11] = test system: PIKFYVE
[12] = test system: PIM1
[13] = test system: PIM2
[14] = test system: PIM3
[15] = test system: PIP5K1A
[16] = test system: PIP5K1C
[17] = test system: PIP5K2B
[18] = test system: T3, PIP5K2C
T3 construct: gene PIP4K2C

[19] = test system: T4, PKAC-alpha
T4 construct: gene PRKACA

[20] = test system: T5, PKAC-beta
T5 construct: gene PRKACB
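Further: KINOMEscan kinase panel screen.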

Row | Compound | %Inh [1] | %Inh [2] | %Inh [3] | %Inh [4] | %Inh [5] | %Inh [6] | %Inh [7] | %Inh [8] | %Inh [9] | %Inh [10] | %Inh [11] | %Inh [12] | %Inh [13] | %Inh [14] | %Inh [15] | %Inh [16] | %Inh [17] | %Inh [18] | %Inh [19] | %Inh [20]
1 | O=C(NOCC1CC1)c1ccc(F)c(F)c1Nc1ccc(I)cc1Cl | 0% | 0% | 0% | 0% | 0% | 15% | 0% | 0% | 0% | 100% | 40% | 0% | 0% | 0% | 0% | 3% | 0% | 0% | 0% | 0%
2 | NS(=O)(=O)c1cccc(-c2ccc3ncc(N4CCOCC4)nc3c2)c1 [GSK1535721] | 24% | 0% | 41% | 0% | 14% | 13% | 12% | 34% | 29% | 81% | 11% | 14% | 0% | 0% | 0% | 48% | 11% | 75% | 0% | 0%
3 | COc1cc2c(cc1OC[C@@H](O)CO)ncc1c3ccc(C#N)cc3[nH]c21 | 0% | 95.5% | 99.2% | 0% | 0% | 18% | 0% | 2% | 9% | 0% | 56% | 0% | 81% | 35% | 38% | 47% | 42% | 76% | 0% | 0%
4 | CN1c2ccc(NCc3ccc(F)cc3)cc2-c2c(cnn2C)S1(=O)=O | 0% | 0% | 0% | 0% | 0% | 0% | 0% | 0% | 0% | 0% | 32% | 0% | 2% | 0% | 31% | 31% | 0% | 3% | 9% | 0%
5 | Cc1cn2c(=O)cc(N3CCOCC3)nc2n1Cc1cccc(Cl)c1Cl [GSK2334006] | 0% | 14% | 14% | 36% | 1% | 3% | 88% | 100% | 22% | 0% | 50% | 10% | 0% | 0% | 0% | 30% | 0% | 10% | 3% | 29%
6 | C[C@@H](Oc1cc(-n2cnc3ccc(NC(=O)NC(C)(C)C)cc32)sc1C(N)=O)c1ccccc1Cl [GSK346294] | 24% | 0% | 13% | 0% | 0% | 3% | 5% | 0% | 6% | 0% | 37% | 17% | 0% | 0% | 35% | 48% | 10% | 42% | 4% | 0%
7 | COC(=O)Nc1nc2cc(Oc3ccc(NC(=O)Nc4cc(F)ccc4F)cc3)ccc2[nH]1.Cl [GW701424] | 19% | 0% | 0% | 0% | 0% | 0% | 0% | 0% | 0% | 0% | 31% | 13% | 0% | 2% | 41% | 9% | 14% | 40% | 0% | 0%
8 | N#Cc1c(N2CCOCC2)sc(-c2ccn[nH]2)c1-c1ccc(Cl)cc1 | 19% | 9% | 0% | 31% | 37% | 90% | 97% | 46% | 20% | 16% | 44% | 18% | 0% | 16% | 0% | 0% | 7% | 0% | 0% | 0%
9 | Cn1cc(-c2ccc3c(c2)CCN3C(=O)Cc2ccccc2Cl)c2c(N)ncnc21 [GSK2608885] | 8% | 1% | 0% | 0% | 0% | 0% | 11% | 30% | 3% | 8% | 0% | 10% | 0% | 0% | 0% | 7% | 0% | 90.5% | 45% | 34%
10 | O=c1cc(N2CCOCC2)nc2n(Cc3cccc(Cl)c3Cl)c(C3CC3)nn12 [GSK2358994] | 0% | 8% | 0% | 70% | 64% | 8% | 100% | 82% | 45% | 0% | 0% | 0% | 22% | 0% | 0% | 0% | 0% | 0% | 25% | 5%
